Rows were chosen to be rich in hits. Some 6.7% of all compounds tested hit in one or more screens of this group.
C diff HTS: blocks growth of Clostridium difficile | Clostridium difficile clinical isolate growth, OD600, 24 h; active compounds read low | actives 0.25% (n = 86,000) | growth activity, negative = inhibition, % at 16 µg/mL (by protocol) | AID 1259249;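 active = mean growth activity at or below -80% and every replicate also at or below -80%; inconclusive = mean at or below -80% but some replicate above -80%; inactive = mean growth activity above -80%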
Pf Dd2 inh: inhibitors of Plasmodium falciparum Dd2 growth. P. falciparum Dd2 growth, SYBR Green, 72 h; active compounds read low. activity change, % at 10 µM. actives 2.3% (n = 94,000). AID 1159554; in the data active = activity change below about -80%; inconclusive = no clear call, values can overlap the other calls
T cruzi growth: inhibitors of T. cruzi proliferation; T. cruzi beta-gal in NIH3T3, GalScreen luminescence, 90 h; inhibition, % at 8.34 µM; actives 5.9% (n = 77,000);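 active = mean inhibition above about 93%, with at least 55% of replicates each passing it, limit read from the data, passing the limit was not always enough; inconclusive = only one of those two conditions holds; inactive = neither condition holds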
A number is an active result; - = inactive; ? = inconclusive; . = no result given; ! = not confirmed by another sample.

SMILES	C diff HTS	Pf Dd2 inh	T cruzi growth
Cc1ccc(S(=O)(=O)Nc2ccc3c(c2)C(=O)N([C@H](C)CO)C[C@@H](C)[C@H](CN(C)S(=O)(=O)c2ccc(Cl)cc2)OCCCC[C@H](C)O3)cc1	-	-	.
C[C@H](CO)N1C[C@H](C)[C@@H](CN(C)C(=O)C2CCC2)Oc2ncc(-c3ccc(F)cc3)cc2C1=O	-	-	.
Cc1ccc(S(=O)(=O)Nc2ccc3c(c2)C(=O)N([C@@H](C)CO)C[C@@H](C)[C@@H](CN(C)C(=O)Nc2ccc(F)cc2)OCCCC[C@H](C)O3)cc1	.	-	-
O=C(C1CC1)N1CCCCN2[C@@H](CO)[C@@H](c3ccc(C#CC4CCCC4)cc3)[C@@H]2C1	-	-	-
O=C(C[C@@H]1C[C@H]2c3cc(NC(=O)Nc4ccc(F)cc4)ccc3O[C@H]2[C@@H](CO)O1)NCC1CC1	-	-	-
C[C@@H]1CN([C@H](C)CO)C(=O)c2cc(-c3ccccc3F)cnc2O[C@H]1CN(C)C(=O)NC1CCCC1	-	-	-
COCC#Cc1ccc(CC[C@H]2O[C@H]3CC[C@H](CO)O[C@H]3C[C@@H]2n2cc(C3(O)CCCC3)nn2)cc1	-	-	.
CO[C@H]1CN(C)C(=O)c2cc(NC(=O)c3ccc(Oc4ccccc4)cc3)ccc2OC[C@@H](C)NC[C@@H]1C	-	-90	-
CO[C@@H]1CN(C)C(=O)c2cc(NS(C)(=O)=O)ccc2OC[C@H](C)N(C(=O)C2CCCCC2)C[C@@H]1C	.	.	-
C[C@H](CO)N1C[C@H](C)[C@H](CN(C)S(=O)(=O)c2ccc(C(F)(F)F)cc2)OCc2ccccc2-c2c(n(C)c3ccccc23)C1=O	-	-94	.
CNC[C@H]1Oc2ncc(C#Cc3cccc(OC)c3)cc2C(=O)N([C@H](C)CO)C[C@H]1C	-	-83.4	-
C[C@H](CO)N1C[C@H](C)[C@@H](CN(C)Cc2ccc(C(=O)Nc3ccccc3N)cc2)Oc2c(NC(=O)Nc3ccc(F)cc3)cccc2C1=O	-	-84.6	.
O=C(C[C@@H]1C=C[C@@H](NC(=O)C2CC2)[C@H](CO)O1)Nc1nccs1	.	-	-
C[C@@H]1CCCCO[C@@H](CN(C)S(=O)(=O)c2cn(C)cn2)[C@@H](C)CN([C@H](C)CO)C(=O)c2cc(NC(=O)Nc3cccc4ccccc34)ccc2O1	-	-	-
C[C@H](CO)N1C[C@H](C)[C@H](CN(C)C(=O)Nc2ccc3c(c2)OCO3)Oc2ncc(C#CCN(C)C)cc2C1=O	-	-	-
C[C@@H]1CN([C@@H](C)CO)C(=O)c2cc(NC(=O)CCCN(C)C)ccc2O[C@@H](C)CCCCO[C@H]1CN(C)Cc1ccc(C(F)(F)F)cc1	-	-84.0	-
C[C@@H]1CN([C@H](C)CO)C(=O)c2cc(NC(=O)CCC(F)(F)F)ccc2O[C@@H](C)CCCCO[C@@H]1CN(C)S(=O)(=O)c1cccs1	-	-84.7	-
O=C(Nc1cccc(Cl)c1)N[C@@H]1CC[C@H](CCNC(=O)C2CC2)O[C@@H]1CO	-	-	.
CCCNC(=O)C[C@@H]1CC[C@H]2[C@H](COc3ccc(NC(=O)c4cccc(Cl)c4)cc3C(=O)N2C)O1	-	-	-
C[C@H]1CN([C@@H](C)CO)C(=O)c2cccc(N(C)C)c2O[C@@H]1CN(C)Cc1ccc2c(c1)OCO2	-	-	-
C[C@@H]1CN([C@@H](C)CO)C(=O)c2cc(NC(=O)C3CCCCC3)ccc2O[C@@H]1CN(C)Cc1ccc(C(=O)Nc2ccccc2N)cc1	-	-88.5	-
O=C(C[C@@H]1CC[C@H]2[C@@H](COC[C@@H](O)CN2C(=O)Nc2ccc(Cl)c(Cl)c2)O1)NC1CCC1	-102!	.	-
C[C@H](CO)N1C[C@H](C)[C@H](CN(C)C)Oc2ncc(C3=CCCC3)cc2C1=O	-	-	-
C[C@@H]1CN([C@H](C)CO)C(=O)c2c(c3ccccc3n2C)-c2ccccc2CO[C@H]1CN(C)Cc1ccccc1C(F)(F)F	-	-	.
C[C@@H]1CN([C@@H](C)CO)C(=O)c2cc(/C=C/c3ccccc3)cnc2O[C@H]1CN(C)C(=O)C1CC1	.	-	-
SMILES	C diff HTS	Pf Dd2 inh	T cruzi growth
COc1cccc(CN(C)C[C@@H]2OCc3ccccc3-c3ccccc3C(=O)N([C@@H](C)CO)C[C@@H]2C)c1	-	-	-
Cc1ccc(-c2cnc3c(c2)C(=O)N([C@@H](C)CO)C[C@H](C)[C@@H](CN(C)C(=O)c2cccnc2)O3)cc1	-	-	-
O=C(C[C@@H]1CC[C@H]2[C@@H](COC[C@H](O)CN2C(=O)Nc2ccc(Cl)c(Cl)c2)O1)NCc1ccc(F)cc1	-84	-	-
O=C(Nc1ccc(F)cc1)N1CCCCN2[C@H](CO)[C@H](c3ccc(-c4ccccc4F)cc3)[C@H]2C1	-	-	-
COc1ccc(NC(=O)N(C)C[C@@H]2Oc3ccc(NC(=O)Cn4cnnn4)cc3C(=O)N([C@@H](C)CO)C[C@@H]2C)cc1	.	-	-
COc1ccc(S(=O)(=O)Nc2cccc3c2O[C@H](CN(C)Cc2ccc(-c4ccccc4)cc2)[C@@H](C)CN([C@H](C)CO)C3=O)cc1	-	-91	.
C[C@H]1CN([C@@H](C)CO)S(=O)(=O)c2ccc(C3=CCCC3)cc2O[C@@H]1CN(C)C(=O)C1CCC1	-	-	-
C[C@@H]1CN([C@@H](C)CO)C(=O)c2cc(NC(=O)CCCCCC(=O)Nc3ccccc3N)ccc2O[C@@H](C)CCCCO[C@@H]1CN(C)C(=O)Nc1ccc(C(F)(F)F)cc1	-	-82	-
O=C(c1ccccc1)N1CC2(C1)[C@@H](c1ccccc1)[C@H](CO)N2CC1CC1	-	-	.
C[C@H](CO)N1C[C@H](C)[C@@H](CN(C)Cc2cccnc2)Oc2cc(/C=C/c3ccccc3)ccc2S1(=O)=O	-	-89.1	.
CC(C)CC#Cc1ccc2c(c1)O[C@@H](CN(C)Cc1ccc3c(c1)OCO3)[C@@H](C)CN([C@H](C)CO)S2(=O)=O	-	-	-
C[C@@H]1CN([C@H](C)CO)S(=O)(=O)c2ccc(/C=C/c3ccccc3)cc2O[C@H]1CN(C)Cc1cccnc1	-	-86.5	.
C[C@@H]1CN([C@@H](C)CO)C(=O)c2cc(NC(=O)Nc3cccc4ccccc34)ccc2O[C@@H](C)CCCCO[C@@H]1CN(C)S(=O)(=O)c1cn(C)cn1	-	-90.5	-
Cc1noc(C)c1NC(=O)N(C)C[C@@H]1Oc2c(NS(C)(=O)=O)cccc2C(=O)N([C@H](C)CO)C[C@@H]1C	-	-	-
COc1ccc2c3c([nH]c2c1)[C@H](CO)N(C(=O)CN(C)C)CC31CCN(CC2CC2)CC1	-	-	.
O=C(Nc1ccc(F)cc1)N1CCCCN2[C@H](CO)[C@H](c3ccc(C#Cc4ccccc4)cc3)[C@@H]2C1	-	-83	-
Cc1noc(C)c1NC(=O)N(C)C[C@@H]1Oc2ccc(NC(=O)CCCCCC(=O)Nc3ccccc3N)cc2CC(=O)N([C@H](C)CO)C[C@@H]1C	-	-	-
C[C@@H]1CN([C@@H](C)CO)C(=O)c2cccc(NC(=O)Nc3ccc(F)cc3)c2O[C@@H]1CN(C)S(C)(=O)=O	-	-	-
CC(=O)N(C)C[C@@H]1Oc2cc(-c3cccc(F)c3)ccc2S(=O)(=O)N([C@@H](C)CO)C[C@@H]1C	-	-	-
Cc1noc(C)c1S(=O)(=O)N(C)C[C@@H]1Oc2ccc(NS(=O)(=O)c3ccc(Cl)cc3)cc2CC(=O)N([C@@H](C)CO)C[C@H]1C	-	-	-
CN(C)CC(=O)N1CCCCN2[C@@H](CO)[C@@H](c3ccc(-c4cncnc4)cc3)[C@@H]2C1	-	-	-

Source: PubChem BioAssay (Broad Institute)
